The source made the active and inactive calls. The calls were made as follows: active = hit-call score of the fitted dose curve at least 0.9, where 1 is the maximum; inactive = score below 0.9.

Read-out in the assay: Intercellular Adhesion Molecule 1 (ICAM1), ICAM1 (gene 3383)
Nature of the assay: BSK_3C_ICAM1: BioMAP Diversity Plus: 3C Assay for Intercellular Adhesion Molecule 1 (ICAM1) Biomarker Activity (AID 2283003). The note with it: primary human endothelial cells (HUVEC); actives raise or lower the signal. On the procedure: BSK_3C is a cell-based, multiplexed-readout assay that uses umbilical vein endothelium, a human vascular primary cell, with measurements taken at 24 hours after chemical dosing in a 96-well plate.BSK_3C_ICAM1 is an assay component measured in the BSK_3C assay. It measures ICAM-1 antibody related to regulation of gene expression using ELISA technology.Data from the assay component BSK_3C_ICAM1 was analyzed into 1 assay endpoint. This assay endpoint, BSK_3C_ICAM1, was analyzed with bidirectional fitting relative to DMSO as the negative control and baseline of activity. Using a type of binding reporter, gain or loss-of-signal activity can be used to understand changes in the signaling as they relate to the gene ICAM1. Furthermore, this assay endpoint can be referred to as a primary readout, because this assay has produced multiple assay endpoints where this one serves a signaling function. To generalize the intended target to other relatable targets, this assay endpoint is annotated to the cell adhesion molecules intended target family, where the subfamily is Immunoglobulin CAM.
The levels of cell surface (or secreted, indicated by the prefix "s") biomarker endpoints were measured by ELISA. Overt cytotoxicity to cells in confluent adherent cultures (all systems other than the BT system) was assessed by measuring total protein levels using sulforhodamine B (SRB) staining in parallel cultures at the time of biomarker measurements, indicated as SRB endpoints. For proliferation assays for adherent cell types, individual cell types are cultured at sub-confluence and relative cell numbers quantified by SRB staining at time points optimized for each system (48 h: 3C and CASM3C systems; 72 h: BT and HDF3CGF systems; 96 h: SAg system). SRB was performed by staining cells with 0.1% SRB after fixation with 10% TCA and reading wells at 560 nm.Viability and proliferation of PBMC (T cells) was quantified by Alamar Blue reduction for the SAg and BT systems. For PBMC viability (referred to as PBMC Cytotoxicity within the assay endpoint names), cells were plated (75,000/well in a 96-well plate) and then chemical samples added for 1 h before addition of activators, SEB and TSST-1 (20 ng/mL final concentration each). Cells were incubated for 90 h. Then, Alamar Blue (20 uL/well) (Invitrogen, Cat DAL1100) was added for 6 h, and the plates were read with a fluorescence microplate reader at 546/580 nm (excitation/emission). For PBMC proliferation, cells were plated and activated as above but incubated for only 16 h prior to addition of Alamar Blue. Plates were read after 6 h.
Regarding `CCCCOC(=O)CC(CC(=O)OCCCC)(OC(C)=O)C(=O)OCCCC`, the result was inactive.

Take `COc1ccc2cc(S(=O)(=O)N[C@H](CC(=O)N[C@H](Cc3ccc(CN4[C@H](C)CCC[C@@H]4C)cc3)C(=O)N(C)C(C)C)c3ccc4c(c3)OCO4)ccc2c1`: the outcome was inactive.

On to `CCN(CC)C(=O)c1cc(S(=O)(=O)Cc2ccccc2)c(N2CCC(c3ccccc3)CC2)cc1N(CC)CCN(C)C`, for which the AC50 is 28.7 µM (active).

For the molecule `CO[C@H]1/C=C/O[C@@]2(C)Oc3c(C)c(O)c4c(O)c(c(/C=N/N5CCN(C)CC5)c(O)c4c3C2=O)NC(=O)/C(C)=C\C=C\[C@H](C)[C@H](O)[C@@H](C)[C@@H](O)[C@@H](C)[C@H](OC(C)=O)[C@@H]1C`, the result was inactive.

As for `CCCCCCCCCC(=O)O`, the result was inactive.

As to `CC1=CC(=O)/C(=C(/C)O)C(=O)O1`, the result was inactive. Still for that read-out and setting: the entry for `O=C(O)c1ccccc1-n1cc(C(=O)O)c(=O)c2cc(Nc3c(F)cc(F)cc3Cl)c(Cl)cc21` is “inactive”; for `Cc1cn([C@H]2C[C@H](N=[N+]=[N-])[C@@H](CO)O2)c(=O)[nH]c1=O` it is “inactive”. As for `CN(C)C(=O)C1(N2CCCCC2)CCN(CC[C@@]2(c3ccc(Cl)c(Cl)c3)CN(C(=O)c3ccccc3)CCO2)CC1`, the AC50 is 36.8 µM (active).

As to `CCCC(=O)OCCC(C)C`, the result was inactive. The same measure, in the same setting: the entry for `COc1cccc([C@H](O)C2CCN(CCc3ccc(F)cc3)CC2)c1OC` is “inactive”. On to `CN(C)c1ccc(C(=C2C=CC(=[N+](C)C)C=C2)c2ccc(N(C)C)cc2)cc1`, for which the AC50 is 10.3 µM (active).

`CC(O)CC(C)(C)O` (stereo not given): the outcome was inactive. The same measure, in the same setting: the entry for `O=C(OCCCCCCOC(=O)c1ccccc1)c1ccccc1` is “inactive”. With `CN1C(=O)N(c2ccccc2Br)Cc2cnc(Nc3ccc4c(c3)OCC(CO)O4)nc21` (stereo not given), the AC50 is 28.1 µM (active). The same measure, in the same setting: the figure for `CCCCCCCCCCCC[N+](C)(C)C` is 31.8 µM (active).

Take `O=C=NCCCCCCN=C=O`: the outcome was inactive. On the same count and under the same terms, the entry for `OCCO` is “inactive”; for `Cc1ccc(C(C)C)cc1` it is “inactive”.

As to `CC(C)(C)c1cc(/C=C2\SC(N)=NC2=O)cc(C(C)(C)C)c1O`, the AC50 is 31.7 µM (active). Regarding `O=CCCCC=O`, the outcome was inactive.

Consider `CC[C@H](NC(=O)c1cc(F)ccc1NS(=O)(=O)c1cccc2cccnc12)c1ccccc1`, for which the result was inactive.

In the case of `CCCCOC(=O)c1ccc(O)cc1`, the outcome was inactive. On the same count and under the same terms, the entry for `O=c1ccc2ccccc2o1` is “inactive”; for `Cc1ccc2oc(CN(Cc3ccccc3)C(=O)Nc3c(F)cc(F)cc3F)c(-c3ccc(Cl)cc3)c2c1` it is “inactive”. Same read-out and setting: next, `CC(=O)N1CCN(c2ccc(OC[C@H]3CO[C@](Cn4ccnc4)(c4ccc(Cl)cc4Cl)O3)cc2)CC1`: “inactive”; `Clc1cc(Cl)c2c(c1)N=C1CCCCCN1C2`: “inactive”. Regarding `Cc1cc2c(cc1C(F)(F)F)N(C(=O)Nc1ccc(Oc3cccnc3C)nc1)CC2`, the outcome was inactive.

`O=C1CCC(C2CCCCC2)CC1`: the result was inactive. Regarding `NCc1cccc(C2CCN(C(=O)c3ccc(C#Cc4ccccc4F)o3)CC2)c1`, the AC50 is 30.1 µM (active). For `CN1C(=O)CC[C@H]1c1cccnc1`, the result was inactive. On to `CC(C)(c1cc(Br)c(O)c(Br)c1)c1cc(Br)c(O)c(Br)c1`, for which the AC50 was 36 µM (active). As to `CCN(Cc1cccc(S(=O)(=O)O)c1)c1ccc(C(=C2C=CC(=[N+](CC)Cc3cccc(S(=O)(=O)O)c3)C=C2)c2ccccc2S(=O)(=O)[O-])cc1`, the outcome was inactive. On the same count and under the same terms, the entry for `CC[C@@H]1C[C@H](N(Cc2cc(C(F)(F)F)cc(C(F)(F)F)c2)C(C)=O)c2cc(C(F)(F)F)ccc2N1C(=O)OC(C)C` is “inactive”. Take `CN(C[C@@H](CC[N+]12CCC(C3CCCCC3)(CC1)CC2)c1ccc(Cl)c(Cl)c1)C(=O)c1cc(C(F)(F)F)cc(C(F)(F)F)c1`: the AC50 was 39 µM (active). With `CCCCCCCCOC(=O)c1cc(O)c(O)c(O)c1`, the AC50 is 35.5 µM (active).

As for `COCC(C)OCC(C)OCC(C)O` (stereo not given), the result was inactive. For `O=c1c(-c2ccc(O)cc2)coc2cc(O)cc(O)c12`, the outcome was inactive.

On to `COc1cc(C(=O)NC2CCN(C)CC2)ccc1Nc1ncc2c(n1)N(C1CCCC1)CC(F)(F)C(=O)N2C`, for which the outcome was inactive. As for `Oc1ccc2ccccc2c1`, the result was inactive.

As usually defined, the AC50 is the midpoint of the concentration-response curve, whichever way the signal moves.

These data come from PubChem BioAssay (EPA / NIEHS).
